# This is part of a sample that, as a whole, favours compounds with a hit. Of some 83,000 tested, about 20% had one in any assay.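 Testing used 96-well plates and a 48-hour single-concentration exposure. Example: -40 means 40% of the starting cells died.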 A number with no mark means an inactive call. Activity calls are given as the source filed them. The calls were made as follows: active = growth percent below 10; inactive = the rest.
# Columns and labels:
# Assay in all cases: NCI-60 one-dose screen, 48 h (100 = growth as untreated, 0 = no growth, -100 = all killed)
# SR leukemia = conditions: 10 µM unless noted
# OVCAR-8 ovarian = conditions: 10 µM unless noted
# OVCAR-5 ovarian = conditions: 10 µM unless noted
# OVCAR-4 ovarian = conditions: 10 µM unless noted
# SK-OV-3 ovarian = conditions: 10 µM
# IGROV1 ovarian = conditions: 10 µM unless noted
# OVCAR-3 ovarian = conditions: 10 µM unless noted
# HS 578T breast = conditions: 10 µM unless noted
# NCI/ADR-RES ovarian = conditions: 10 µM unless noted
# T-47D breast = conditions: 10 µM
# BT-549 breast = conditions: 10 µM unless noted
# MDA-MB-435 melanoma = conditions: 10 µM unless noted
# SW-620 colon = conditions: 10 µM unless noted
# MCF7 breast = conditions: 10 µM unless noted
# HCT-116 colon = conditions: 10 µM unless noted
# HCC-2998 colon = conditions: 10 µM unless noted
# KM12 colon = conditions: 10 µM unless noted
Structure (SMILES),growth (SR leukemia),growth (OVCAR-8 ovarian),growth (OVCAR-5 ovarian),growth (OVCAR-4 ovarian),growth (SK-OV-3 ovarian) [%],growth (IGROV1 ovarian),growth (OVCAR-3 ovarian),growth (HS 578T breast),growth (NCI/ADR-RES ovarian),growth (T-47D breast),growth (BT-549 breast),growth (MDA-MB-435 melanoma),growth (SW-620 colon),growth (MCF7 breast),growth (HCT-116 colon),growth (HCC-2998 colon),growth (KM12 colon)
c1ccc2c(c1)oc1cc3c(cc12)nnc1cccn13,94.6%,102%,116%,107%,108,87.4%,107%,108%,111%,85.4%,97.9%,105%,108%,82.3%,100%,110%,99.8%
NC(=O)c1cccc(-n2ccc3cc(NC(=O)Nc4ccc(Cl)c(Cl)c4)ccc32)n1,45.5%,80.9%,106%,68.2%,–,87.9%,82.9%,58.5%,91.8%,49.3%,65.8%,61%,94.2%,57.7%,71.9%,97.7%,55.5%
CCOC(=O)n1cc(C2=C(c3cn(C)c4ccccc34)COC2=O)c2ccccc21,14%,16.5%,29.9%,28.8%,–,14.7%,-29.8% (active),9.62% (active),2.15% (active),–,26.8%,-22.2% (active),20.9%,10.2%,10.6%,16.5%,2.55% (active)
O=C1CCC(N2C(=O)c3cccc(NCCOCCOCCNC(=O)c4cc5c(o4)C(=O)c4ccccc4C5=O)c3C2=O)C(=O)N1 (stereo unspecified),9.2% (active),3.28% (active),-90.8% (active),-93.5% (active),–,-16.1% (active),-40.6% (active),-29.7% (active),93.7%,4.87% (active),-89.3% (active),-92.1% (active),-19.3% (active),-61.3% (active),-16.1% (active),-61.7% (active),-8.32% (active)
CCC(=O)Nc1nnc(Cc2ccc(OC)c(OC)c2)s1,-18.1% (active),-32.6% (active),85.9%,-69.7% (active),24.7,30.1%,-45.3% (active),-13% (active),81.3%,-18.7% (active),-66.8% (active),-52% (active),33.8%,15.1%,-68.2% (active),–,36.3%
O=C(Nc1ccccc1O)c1ccc(NS(=O)(=O)c2cccc3cccnc23)cc1,32.8%,23.9%,16.5%,74.5%,64.5,58.6%,62.5%,37.3%,29.2%,–,55.6%,32.6%,30%,42.3%,23.7%,57.3%,74.8%
C[C@H]1C(=O)C23CCC1C[C@@]21O[C@@H]2C(C)(C)C=CC(=O)C23COC1=O,102%,101%,109%,108%,102,110%,126%,109%,106%,98.4%,106%,–,108%,99.5%,96.5%,104%,113%
COc1ccc(NS(=O)(=O)c2ccc(-c3cnc(C4CC4)o3)cc2)cc1,40.8%,81.5%,78.6%,60.8%,–,62.8%,27.4%,42.4%,30.3%,–,58.6%,–,20.1%,29.4%,38.8%,85.9%,40.2%
Oc1ccc(Cl)cc1CNc1nc2ccccc2[nH]1,-31.7% (active),42.8%,98.9%,–,87.1,–,-73.8% (active),89%,38.6%,96%,58.4%,-67.3% (active),-48.6% (active),18%,12.3%,59.3%,13.2%

# Reference: PubChem BioAssay (NCI)
